Bioassay records from PubChem.
Only some compounds are listed: those with a hit (about 9.2% of all), similar ones and a draw of the others.
Rab9 prom act: Rab9 promoter activation; Huh7 Rab9 promoter-luciferase reporter, luminescence, 24 h; Potency, µM (highest dose often 9.22 µM), inactives show at the top dose activation, negative = inhibition, most hits filed as activators; 2.8% of 320,000 active; note: % of control where 0% means no effect; nearly all actives have a fitted effect of over 60% in size
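Huh7 reporter line, Rab9 promoter upstream of luciferase. Compound exposure 24 h at 37 °C in reduced-serum medium with 10% FBS. Read-out: luminescence.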
FLuc modulator: counter-screen for miR-21 project: firefly luciferase inhibitors or activators; 6.9% of 360,000 active; P08659; purified FLuc, Km substrates, luminescence inhibition; Potency, µM (highest dose often 57.5 µM), without a hit: top-dose activity change, negative = inhibition, most hits filed as inhibitors; AID 588342;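 note: plate controls were vehicle for no effect and reference inhibitor for full effect; nearly all actives have a fitted effect of over 55% in size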
Target sequence (P08659 whole entry, looked up): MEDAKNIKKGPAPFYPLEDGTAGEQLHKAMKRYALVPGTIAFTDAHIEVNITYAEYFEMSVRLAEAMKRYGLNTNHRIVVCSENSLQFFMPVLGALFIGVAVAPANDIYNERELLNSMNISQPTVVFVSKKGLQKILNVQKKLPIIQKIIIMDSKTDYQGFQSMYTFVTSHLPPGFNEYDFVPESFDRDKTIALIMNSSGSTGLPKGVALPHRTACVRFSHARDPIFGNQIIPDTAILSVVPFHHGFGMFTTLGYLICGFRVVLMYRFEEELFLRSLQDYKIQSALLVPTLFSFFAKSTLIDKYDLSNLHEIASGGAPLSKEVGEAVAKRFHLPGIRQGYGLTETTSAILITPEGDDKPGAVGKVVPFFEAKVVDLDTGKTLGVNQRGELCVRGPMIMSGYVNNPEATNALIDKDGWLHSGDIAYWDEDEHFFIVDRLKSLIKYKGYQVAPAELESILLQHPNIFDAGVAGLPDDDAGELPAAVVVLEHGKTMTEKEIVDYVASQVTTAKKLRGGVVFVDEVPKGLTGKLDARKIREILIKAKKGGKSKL
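Purified P. pyralis luciferase (10nM final) with 10uM D-luciferin and 10uM ATP (Km levels) in 50mM Tris acetate pH 7.5, 10mM Mg acetate, 0.01% Tween-20, 0.05% BSA; qHTS 6-point titration, ~60 µM downward; luminescence read.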
ELG1 repair inh: inhibitors of ELG1-dependent DNA repair in HEK293T cells; HEK293T ELG1-luciferase reporter, luminescence, 16 h; DNA damage induced by 5-fluorouridine; 2.3% of 330,000 active; Potency, µM (doses to about 46.1 µM), without a hit: top-dose activity change, negative = inhibition, most hits filed as inhibitors; note: % is set by controls: 0 for no effect and ±100 for the full control effect; nearly all actives have a fitted effect of over 55% in size
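DMSO vehicle served as the neutral condition. Each well held 2,000 cells given 5-fluorouridine plus compound; after 16 hr at 37 °C/5% CO2, ONE-Glo was added and luciferase measured 30 min later.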
NPC1 prom act: NPC1 promoter activation; Huh7 NPC1 promoter luciferase reporter, 24 h; Potency, µM (highest dose often 9.22 µM), for inactives: at the top dose activation, actives largely listed as activators; 2.4% of 320,000 active; AID 485313; note: % of control where 0% means no effect; nearly all actives have a fitted effect of over 60% in size
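Readout is luciferase luminescence, reflecting NPC1 promoter activation in stably transfected Huh7 cells after 24 h compound exposure at 37 °C in reduced-serum medium with 10% FBS.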
SMN2 splice up: SMN2 splice variant enhancement | HEK293 SMN2-luciferase splicing reporter, luminescence, 30-36 h | Potency, µM (series often up to 46.1 µM), without a hit: at the highest dose activity change, positive = activation, actives largely listed as activators | 2.8% of 210,000 active; note: % of control where 0% means no effect; nearly all actives have a fitted effect of over 55% in size
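qHTS luciferase splicing reporter: luminescence rises when SMN2 exon 7 is included in transfected HEK293 cells. Compound exposure lasted 30-36 h at 37C, with 4.5 mM final sodium butyrate as control, followed by a ONE-Glo read.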
ELG1 genotoxic: induces genotoxicity in HEK293T cells with luciferase-tagged ELG1. HEK293T ELG1-luciferase reporter, luminescence, 16 h. 1.3% of 330,000 active. Potency, µM (top dose mostly 46 µM), for inactives: top-dose activity change, positive = activation, most hits filed as activators. AID 504466; note: % of control where 0% means no effect; nearly all actives have a fitted effect of over 60% in size
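Quantitative HTS format in 1536-well plates. HEK293T ELG1-luciferase reporter cells receive test compound and are incubated 16 hr at 37 °C, 5% CO2; ONE-Glo added, 30 min room temperature, then luminescence read.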
The depositor's hits bear a star; u = inconclusive; x = no result given. Calls come from the whole dose curve; as a rule, active = well fitted curve in the direction sought with a large enough effect; inconclusive = small, poorly fitted or top-dose-only effect, or another doubt; inactive = no such curve, though single readings can be large; an effect the other way counts as inactive or inconclusive. Potency is the fitted concentration of half-maximal effect.

SMILES	Rab9 prom act	FLuc modulator	ELG1 repair inh	NPC1 prom act	SMN2 splice up	ELG1 genotoxic
Cc1ccc(C=Nc2ccccc2C(N)=O)o1	3.5µM*	27µM*	u	u	11µM*	u
COc1ccc(/C=C2\SC(=N)N(c3nccs3)C2=O)cc1OC	0%	2.1µM*	u	-3%	-23%	u
COCCN(C(=O)COC(=O)c1cccs1)c1c(N)n(Cc2ccccc2)c(=O)[nH]c1=O	0%	0%	14%	1%	x	4%
CC1=C(C(=O)Nc2ccccc2C)C(c2cccs2)n2nc(SCc3ccccc3)nc2N1 (configuration not stated)	x	2%	x	x	4%	x
COc1ccc(N/N=C(/N=Nc2nc(C)cc(=O)[nH]2)c2ccccc2)cc1	-9%	4.3µM*	u	u	-62%	2.6µM*
Cc1cccc(-c2nnn3c2nc(NCc2ccc4c(c2)OCO4)c2ccccc23)c1	x	-2%	x	x	5%	x
CCN(CC)c1ccc(/C=N/Nc2ccccc2)c(O)c1	15%	21µM*	28%	11%	5%	8%
COc1ccc(CNC(=O)c2ccc(-c3ccccc3)cc2)cc1	u	u	u	u	2%	u
COc1ccc(/C=C(\C#N)C(=O)NCc2cccs2)cc1OC	0%	-13%	-4%	-3%	2%	0%
CC(=O)N(C)c1ccc(N=Nc2c(C)[nH]n(C(N)=S)c2=O)cc1	0.45µM*	2.7µM*	u	0.63µM*	3.2µM*	u
O=C(NCCNC(=O)c1ccccc1F)c1ccco1	0%	0%	13%	1%	x	1%
CCN(CC(=O)NCc1ccc(Cl)cc1)C(=O)/C=C/c1cccs1	1%	-7%	-2%	-4%	-4%	-4%
CCOc1ccc(C2C(=O)N(C3CCCCC3)CC(=O)N2Cc2ccc(F)cc2)cc1OC (configuration not stated)	x	-7%	x	x	x	x
Cc1ccccc1OCc1nnc(SCC(=O)Nc2ccc3c(c2)OCO3)n1C	-5%	1%	0%	-3%	-10%	16%
N/C(=N\OC(=O)c1cccnc1)c1ccccc1Cl	20%	17µM*	u	23%	-33%	3%
Cc1ccc(-c2cc(C(=O)Nc3c(C)n(C)n(-c4ccccc4)c3=O)c3ccccc3n2)cc1	x	x	13µM*	x	x	-6%
O=C(c1ccc(-c2ccccc2Cl)o1)N1CCCC(C(F)(F)F)C1 (configuration not stated)	u	13µM*	u	29%	x	u
Cc1ccccc1OCC(=O)Nc1ccc2c(c1)OCCO2	2.8µM*	9.5µM*	u	3.5µM*	x	u
Cn1c(C(=O)N/N=C/c2ccccc2)cc2ccccc21	2.8µM*	2.7µM*	u	u	x	u
CC(C)/C=N/Nc1nc(-c2ccc(Br)cc2)cs1	u	7.6µM*	u	u	5%	u
COc1ccccc1N(C)S(=O)(=O)c1ccc(Cl)c(C(=O)NCc2ccco2)c1	x	x	21µM*	x	x	-2%
O=C(NCCN1C(=O)S/C(=C\c2cccnc2)C1=O)C1=NN(c2ccccc2)C(=O)CC1	-2%	1%	3%	-1%	-1%	2%
CN(C)c1ccc(-c2cc(NCc3ccccc3)ncn2)cc1	x	x	x	x	0.79µM*	x
COc1cc(Br)c(CC(=O)NC2CC2)cc1OC	4%	4%	0%	-4%	x	-3%
O=C(Nc1ccc(S(=O)(=O)NC2=NCCCCC2)cc1)c1ccco1	4%	3%	7%	-1%	-4%	1%
Cc1ccc(C(=O)NNC(=O)Cn2nnc3ccccc32)cc1	12%	2%	u	-2%	x	12%
